Measurements: ChEMBL document CHEMBL1961873, “Compounds: GSK PKIS; Assays: Nanosyn kinase panel” (2012)

target: Misshapen-like kinase 1 (Homo sapiens) (UniProt Q8N4C8); conditions: at 1 µM
Sequence (Q8N4C8 whole entry, looked up): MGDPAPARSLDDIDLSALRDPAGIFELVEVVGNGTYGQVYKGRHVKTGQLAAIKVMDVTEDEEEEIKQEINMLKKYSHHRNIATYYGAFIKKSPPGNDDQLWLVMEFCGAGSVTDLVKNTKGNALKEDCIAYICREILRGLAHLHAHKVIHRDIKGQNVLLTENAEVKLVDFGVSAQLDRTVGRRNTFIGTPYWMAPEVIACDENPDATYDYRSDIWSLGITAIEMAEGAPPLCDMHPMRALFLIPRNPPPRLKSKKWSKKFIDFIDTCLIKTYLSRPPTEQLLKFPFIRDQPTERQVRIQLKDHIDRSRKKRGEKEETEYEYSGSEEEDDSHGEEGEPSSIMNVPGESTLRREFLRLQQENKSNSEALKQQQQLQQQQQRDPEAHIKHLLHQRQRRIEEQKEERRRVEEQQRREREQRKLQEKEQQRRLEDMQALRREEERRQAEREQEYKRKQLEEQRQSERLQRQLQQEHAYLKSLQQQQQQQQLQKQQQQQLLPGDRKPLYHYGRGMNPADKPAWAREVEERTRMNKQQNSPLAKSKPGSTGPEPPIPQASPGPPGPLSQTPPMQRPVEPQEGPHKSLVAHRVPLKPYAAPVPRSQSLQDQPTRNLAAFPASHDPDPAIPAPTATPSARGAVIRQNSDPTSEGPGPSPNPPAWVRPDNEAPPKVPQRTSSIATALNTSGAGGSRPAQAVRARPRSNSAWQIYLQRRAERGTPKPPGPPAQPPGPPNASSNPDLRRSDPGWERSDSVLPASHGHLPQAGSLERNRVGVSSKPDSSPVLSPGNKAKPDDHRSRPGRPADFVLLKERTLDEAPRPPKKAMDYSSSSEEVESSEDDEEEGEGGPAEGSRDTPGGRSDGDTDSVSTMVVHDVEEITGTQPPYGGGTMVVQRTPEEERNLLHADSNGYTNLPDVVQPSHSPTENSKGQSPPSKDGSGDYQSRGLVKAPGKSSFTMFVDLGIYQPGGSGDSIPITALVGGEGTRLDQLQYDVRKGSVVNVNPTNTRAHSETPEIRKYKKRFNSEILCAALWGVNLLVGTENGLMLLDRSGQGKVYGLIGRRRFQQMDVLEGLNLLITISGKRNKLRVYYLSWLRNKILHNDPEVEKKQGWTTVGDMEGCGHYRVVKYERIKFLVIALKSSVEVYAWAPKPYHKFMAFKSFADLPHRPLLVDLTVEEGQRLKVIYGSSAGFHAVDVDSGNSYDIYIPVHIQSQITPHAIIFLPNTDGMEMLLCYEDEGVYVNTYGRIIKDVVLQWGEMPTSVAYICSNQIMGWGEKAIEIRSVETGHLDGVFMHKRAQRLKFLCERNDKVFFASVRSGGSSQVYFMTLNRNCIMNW

Compound	inhibition [%]
CN1CCC(n2cnc(-c3ccc(F)cc3)c2-c2ccnc(N)n2)CC1	11
NC(=O)c1sc(-n2cnc3ccc(C(F)(F)F)cc32)cc1OCc1ccccc1Br	11
CN(C)CCOc1ccc(-c2nc(-c3ccncc3)c(-c3ccc4c(c3)CC/C4=N\O)[nH]2)cc1	37.3
CCCN(CCS(C)(=O)=O)Cc1ccc(-c2ccc3ncnc(Nc4ccc(OCc5cccc(F)c5)c(Cl)c4)c3c2)o1	7.61
CCc1nn2ncccc2c1-c1ccnc(NC2CC2)n1	3.73
CCNC(=O)O[C@H]1CN[C@H](C#Cc2cc3ncnc(Nc4ccc(OCc5cccc(F)c5)c(Cl)c4)c3s2)C1	5.58
CNC(=O)c1cccc(C#Cc2cncnc2Nc2ccc(OCc3cccc(F)c3)c(Cl)c2)c1	5.14
CCN1CCC(CC(=O)Nc2n[nH]c3nnc(-c4cccc(F)c4F)cc23)CC1	4.07
c1cc(-c2cnn3nc(N4CCOCC4)ccc23)nc(NC2CC2)n1	13.9
CS(=O)(=O)CCNCc1coc(-c2ccc3ncnc(Nc4ccc(OCc5ccccc5)cc4)c3c2)c1	4.66
COc1ccc(-c2cc3c(N)ncnc3o2)cc1	6.5
N#Cc1c(NC(=O)CN2CCOCC2)sc2c1CCCC2	6.87
Clc1ccc(-c2nn3ncccc3c2-c2ccnc(Nc3ccccc3)n2)cc1	33
COc1cc(/C=N/Nc2ncnc3[nH]ncc23)ccc1O	25.1
CC(C)(CO)CNC(=O)c1ccc2c(c1)/C(=N/Nc1ccc(S(N)(=O)=O)cc1)C(=O)N2	13.1
Cc1ccc(O)cc1Nc1ccnc2cc(-c3ccccn3)ccc12	65.2
Fc1ccc(-c2nn3ccccc3c2-c2ccncc2)cc1	22.3

Compound	inhibition [%]
c1ccc(-c2nc3n(c2-c2ccc4c(c2)OCO4)CCC3)nc1	6.24
N#Cc1c(NC(=O)c2ccc(F)cc2)sc2c1CCCC2	4.89
COc1cc(N2CCN(C(C)C)CC2)ccc1Nc1nc(Nc2ccc(F)cc2C(N)=O)c2cc[nH]c2n1	55
COc1cc2c(cc1Nc1nc(Nc3ccsc3C(N)=O)c3cc[nH]c3n1)N(C(=O)CN(C)C)CCC2(C)C	15.3
O=S(=O)(CCNCc1ccc(-c2ccc3ncnc(Nc4ccc(OCc5cccc(F)c5)c(Cl)c4)c3c2)o1)c1ccccc1	5.63
CCOc1ccc2c(-c3ccnc(Nc4cccc(C(F)(F)F)c4)n3)cnn2n1	7.19
Cc1ccc2c(-c3ccnc(Nc4ccccc4)n3)c(-c3ccc(F)cc3)nn2n1	50.7
CNC(=O)c1cc(-c2ccc(F)cc2)cc(-c2ccc(S(=O)(=O)N3CCCC3)cc2)c1N	5.6
CCn1cc(-c2ccnc3[nH]ccc23)c(-c2cccc(NC(=O)Nc3ccc(OCc4ccccc4)cc3)c2)n1	30.9
COc1cc(Nc2nccc(Nc3ccc4c(C)n[nH]c4c3)n2)cc(OC)c1OC	11
CCn1c(-c2nonc2N)nc2c(C#CC(C)(C)O)nc(OC[C@H](N)c3ccccc3)cc21	21.1
c1ccc(COc2ccc(Nc3ncnc4ccc(-c5ccco5)cc34)cc2)cc1	3.27
Nc1ncc(-c2cccc(S(N)(=O)=O)c2)c2scc(-c3ccc(F)c(Cl)c3)c12	91.6
CS(=O)(=O)CCNCc1ccc(-c2ccc3ncnc(Nc4ccc(OCc5ccccc5)c(C(F)(F)F)c4)c3c2)o1	5.83
CCN(CC)S(=O)(=O)c1ccc(OC)c(Nc2ncc(-c3ccccc3)o2)c1	7.11
NS(=O)(=O)c1ccc(N/N=C2\C(=O)Nc3ccc4ncccc4c32)cc1	76.2
COC(=O)Nc1nc2ccc(Oc3ccc(NC(=O)Nc4cccc(Cl)c4)cc3)cc2[nH]1	4.97
